# Source: PubChem (National Center for Advancing Translational Sciences (NCATS))
# This is a sample that favours compounds with a hit; in the whole collection about 14% have one here.
# Shiga inhibitor – inhibitors of Shiga toxin in Vero cells. Vero cells, Shiga toxin protein synthesis inhibition reporter. inhibition, % at 38.7 µM. 9.2% of 290,000 active. AID 2315; in the data active = inhibition mostly above about 28%, no sharp cut-off; inactive = mostly below about 43%; note: 0% is about no effect
# NS1 function inh – blocks influenza NS1 protein function. Potency, µM (highest dose often 46.1 µM), without a hit: at the highest dose activity, positive = more growth. 0.4% of 270,000 active; calls by dose curve; note: potency is the fitted concentration of half-maximal effect; actives are rising curves; nearly all actives have a fitted effect of over 50% in size
#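 In this qHTS, NS1 from influenza A is expressed in budding yeast, where it slows growth. Cells are switched from glucose to 2% galactose medium (pH 6.0, -URA), treated with compound, and growth recovery is read at OD600.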
# Giardia FBPA inh – blocks Giardia fructose-bisphosphate aldolase activity | Potency, µM (highest dose often 59.6 µM), for the others: at the top dose activity, negative = inhibition, most hits filed as inhibitors | A8B2U2 | purified Giardia FBPA | 0.71% of 290,000 active; note: potency is the fitted concentration of half-maximal effect; % is set by controls: 0 for no effect and ±100 for the full control effect; nearly all actives have a fitted effect of over 55% in size
# Target sequence (A8B2U2 whole entry, looked up): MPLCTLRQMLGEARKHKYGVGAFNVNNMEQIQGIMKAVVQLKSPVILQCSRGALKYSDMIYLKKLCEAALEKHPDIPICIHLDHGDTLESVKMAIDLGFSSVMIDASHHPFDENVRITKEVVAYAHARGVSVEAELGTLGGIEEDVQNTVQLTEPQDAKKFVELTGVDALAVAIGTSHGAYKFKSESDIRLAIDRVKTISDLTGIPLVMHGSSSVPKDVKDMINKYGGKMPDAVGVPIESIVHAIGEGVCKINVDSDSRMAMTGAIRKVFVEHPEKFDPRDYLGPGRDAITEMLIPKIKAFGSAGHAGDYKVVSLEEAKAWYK
#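 40 nM FBPA preincubated 10 min at RT with compound (up to 57.5 uM final), then substrate plus GAPDH/TPI/NAD/arsenate coupling and diaphorase/resazurin added. Fluorescence read after 20 min at RT, 525/598 nm.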
# LmPK inhibitor – LmPK (Leishmania mexicana) enzyme inhibition; purified LmPK, Kinase-Glo ATP luminescence, 1 h; 0.37% of 290,000 active; Q27686; Potency, µM (series often up to 57.5 µM), without a hit: at the top dose activity change, negative = inhibition, actives largely listed as inhibitors; AID 1721; note: potency is the fitted concentration of half-maximal effect; % is set by controls: 0 for no effect and ±100 for the full control effect
#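 In 50 mM imidazole pH 7.2 with 7 mM MgCl2, LmPK (0.1 nM) turned over PEP (0.5 mM) and ADP (0.1 mM) for 1 h at room temperature. Luciferase read-out of ATP.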
# Cycloheximide cs – counter-screen hit for Shiga toxin inhibitors, cycloheximide | cell reporter, cycloheximide protein synthesis inhibition counterscreen | max response, % | 12% of 300,000 active | AID 2314; in the data active = max response mostly above about 13%, no sharp cut-off; inactive = mostly below about 14%; note: read at 38.3 µM for the half of the compounds with a filed dose; 0% is about no effect
# An asterisk follows results filed as active; ? = inconclusive; . = no result shown; [ ] = dose if it differs, or a comment. Unless noted, calls come from the whole dose curve; as a rule, active = well fitted curve in the direction sought with a large enough effect; inconclusive = small, poorly fitted or top-dose-only effect, or another doubt; inactive = no such curve, though single readings can be large; an effect the other way counts as inactive or inconclusive.
SMILES,Shiga inhibitor,NS1 function inh,Giardia FBPA inh,LmPK inhibitor,Cycloheximide cs
COC(=O)CCC(C)N1CCC(Oc2ccc(C(=O)NCc3ccccn3)cc2)CC1 (stereo unspecified),-3,-22%,15%,-8%,-1
CCCCC(=O)NNC(=S)NC(=O)c1ccc([N+](=O)[O-])cc1,-17,.,?,-5%,-1
CCCCCCCCCCCCCCCC(=O)OCC(O)C1OC(=O)C(O)=C1O (stereo unspecified),9,.,5%,.,6
O=C(Nc1nc2ccccc2s1)c1cccc(N2C(=O)CCC2=O)c1,-18,8%,.,-8%,-4
Cc1ccc2nc(N3C(=O)C(O)=C(C(=O)c4ccco4)C3c3ccc(O)cc3)sc2c1 (stereo unspecified),35,?,-25%,0%,16*
O=C1c2ccccc2C(=O)N1CCCn1c(=O)oc2ccccc21,-4,?,1%,2%,7
COc1cccc(NC(=S)/C(=C(\[O-])c2ccc([N+](=O)[O-])cc2)[n+]2ccccc2)c1,66*,.,-8%,0%,24*
CCCNC[C@H](O)COc1ccccc1C(=O)CCc1ccccc1,.,-17%,-2%,.,.
Nc1ccc(Cl)c(-c2nc3ncccc3o2)c1,59*,6%,1%,3%,43*
CCN(CC)c1ccc(/C=N/NC(=O)c2ccco2)c(O)c1,76*,-81%,14%,-15%,38*
COc1ccc(-c2cc(C(=O)OC(C)C(=O)Nc3c(C)n(C)n(-c4ccccc4)c3=O)c3ccccc3n2)cc1 (stereo unspecified),-10,-10%,-4%,2%,-6
Cc1csc(=N)n1-c1ccc(Cl)cc1,176*,-55%,-10%,-4%,59*
CCn1c(C)c(C(=O)c2ccccc2)c(C#N)c1C(=O)O,25,-6%,-7%,1%,21*
C/C(=N\Nc1cccc(Cl)c1)C1(C)N(O)C(C)(C)C(c2ccco2)=[N+]1[O-] (stereo unspecified),74*,-3%,-8%,7%,30*
CC(C(=O)NCc1ccccc1Cl)n1cc([N+](=O)[O-])cn1 (stereo unspecified),4,-7%,4%,-1%,0
COc1ccccc1CNC(=O)C(=O)NCC1OCCCN1S(=O)(=O)c1ccc(F)cc1C (stereo unspecified),2,2%,.,-5%,1
Cc1noc(C)c1-c1cc(NC2CC2)ncn1,.,.,-7%,.,.
CCN(C(=O)C(=O)c1c[nH]c2ccccc12)c1ccccc1,19,10%,-10%,4%,18*
CCOc1ccc(CN2CCN(C(=O)c3cccc4ccccc34)CC2)cc1,-4,-23%,-28%,-12%,-1
CN1CCOc2ccc(S(=O)(=O)N3CCN(S(=O)(=O)c4c(F)cccc4F)CC3)cc21,-2,.,.,.,0
O=C(N/N=C/C(Br)=C\c1ccccc1)c1ccc2nc[nH]c2c1,46,10%,0%,-2%,19*
O=C(Nc1ccc(Nc2ccccc2)cc1)c1cccc(F)c1,117*,-43%,-2%,0%,36*
Cc1ccc(O)c(NC(=S)NC(=O)/C=C/c2ccco2)c1,67*,13%,-9%,0%,47*
Cc1ccc(S(=O)(=O)CCc2ccncc2)cc1,-4,-1%,?,0%,5
Cc1cc(C)[n+]2[nH]c(N)c(N=Nc3ccccc3)c2n1,58*,-32%,?,-1%,17*
SMILES,Shiga inhibitor,NS1 function inh,Giardia FBPA inh,LmPK inhibitor,Cycloheximide cs
O=C(CCC(=O)Nc1ccccc1Cl)NN=C1CCCC1,-1,17%,.,-1%,8
Cc1ccc(C)n1-c1nccc(-c2cccs2)n1,4,21%,-1%,1%,5
COc1cc(Nc2cccc[n+]2C)cc(OC)c1OC,-3,1%,-18%,0%,-2
COc1ccc(-c2cc(C(=O)NCCCn3ccnc3)c3ccccc3n2)c(OC)c1,15,-8%,6%,-2%,-3
CCCCCC(=O)N1c2ccccc2C(C)(c2ccccc2)CC1(C)C (stereo unspecified),13,.,.,.,7
CCCc1cc(C(=O)NCc2cccnc2)no1,1,-2%,1%,-2%,-1
COc1ccccc1Nc1ncnc2ccccc12,35,-10%,1%,0%,17*
CCN(CC)S(=O)(=O)c1ccc2c(c1)N(CC(=O)N1CCCC1)C(=O)CO2,-3,-1%,2%,3%,-3
O=C(O)c1ccc2c(c1)C(=O)N([C@H](Cc1ccc3ccccc3c1)C(=O)O)C2=O,12,.,23%,.,-6
COc1ccc(NC2SC(=O)N(C)C2=O)cc1 (stereo unspecified),49*,-36%,3%,-9%,9
COc1ccc2c(COC(=O)c3cccc(S(=O)(=O)NCC(C)C)c3)cc(=O)oc2c1,37,4%,6%,0%,20*
